# Inconclusive results are not listed. For some assays here: Entries with a potency or affinity are not part of this list. Active and inactive are the calls of the source.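 How the source made its calls, unless noted: active means luciferase signal above three times the same-plate solvent-only control wells; inactive means the rest.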
# Key:
# [1] = molecular target: Mitogen-activated protein kinase 7 (Homo sapiens) (UniProt Q13164); test: Gal4-ERK5 driven luciferase induction – cell-based, HTS, primary screen (AID 1508626); conditions: HeLa Gal4-ERK5 transactivation, 18 h, at 5 µM, stronger effect = higher value;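 further: luciferase driven by Gal4-ERK5 fusion binding five Gal4 sites before minimal TATA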
# Sequence of Mitogen-activated protein kinase 7 (Homo sapiens) (Q13164 whole entry, looked up, the tested form may be a part): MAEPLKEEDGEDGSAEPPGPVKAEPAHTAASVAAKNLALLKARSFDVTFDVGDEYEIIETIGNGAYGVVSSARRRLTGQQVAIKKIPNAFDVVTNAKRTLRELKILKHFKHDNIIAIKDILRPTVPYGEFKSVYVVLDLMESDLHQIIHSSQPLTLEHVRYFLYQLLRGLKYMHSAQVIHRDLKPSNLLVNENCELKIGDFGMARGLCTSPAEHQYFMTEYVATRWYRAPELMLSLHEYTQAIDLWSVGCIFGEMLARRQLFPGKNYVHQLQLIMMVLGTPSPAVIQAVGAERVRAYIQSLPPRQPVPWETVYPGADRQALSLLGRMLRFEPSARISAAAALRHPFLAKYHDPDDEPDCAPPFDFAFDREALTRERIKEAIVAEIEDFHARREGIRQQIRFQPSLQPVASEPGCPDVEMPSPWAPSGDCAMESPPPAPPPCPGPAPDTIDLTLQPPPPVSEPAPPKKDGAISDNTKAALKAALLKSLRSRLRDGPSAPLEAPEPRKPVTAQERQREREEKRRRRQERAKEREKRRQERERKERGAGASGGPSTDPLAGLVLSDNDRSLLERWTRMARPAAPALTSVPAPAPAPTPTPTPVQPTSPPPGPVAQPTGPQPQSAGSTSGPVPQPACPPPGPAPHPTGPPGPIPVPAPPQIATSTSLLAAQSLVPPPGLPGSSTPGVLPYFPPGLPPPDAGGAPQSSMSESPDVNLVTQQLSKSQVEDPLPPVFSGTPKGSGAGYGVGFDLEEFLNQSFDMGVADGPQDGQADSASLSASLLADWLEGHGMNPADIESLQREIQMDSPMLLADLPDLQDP
# [2] = blockers of polyQ-driven CASP3 activation – cell-based (AID 1583); conditions: polyglutamine-induced caspase-3 activation, cell assay; stronger effect = higher value;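 tested at 10 µM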
# [3] = yeast 75Q aggregation reduction – 75Q-TubU reporter (AID 1593); conditions: Yeast 75Q polyglutamine aggregation reporter
# [4] = restoration of touch response, mutant HTT neurons – whole organism, C. elegans mechanosensory neurons, N-terminal huntingtin (AID 1599); conditions: C. elegans polyQ-huntingtin mechanosensory neurons, stronger effect = higher value
# [5] = blockers of cytochrome c efflux from mitochondria – biochemical, purified mitochondria (AID 1603); conditions: stronger effect = lower value;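 further: mouse liver mitochondria challenged with calcium chloride; signal normalized to the plate average as 100%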
# [6] = polyglutamine aggregate formation blockers (AID 1604); conditions: polyglutamine-induced protein aggregation inhibition assay; stronger effect = higher value; tested at 2.5 µM
# [7] = glutamate transport activators, MN-1 cells, MN-1 cell line (AID 1612); conditions: MN-1 motor neuron cells, stronger effect = higher value;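 further: tested at 1 µM final; 0% = mean of DMSO vehicle wells on each plate; positive means more glutamate uptake than control and negative means less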
# [8] = GFP-Q80 aggregate reduction, neuronal-like cells, cell-based, NGF-treated PC12, GFPQ80 (AID 1614); conditions: PC12 NGF-treated GFP-polyQ80 inclusion reduction;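 further: lower means fewer inclusions and 0 means no inclusions at all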
# [9] = 75Q-TubH aggregate inhibition, S. cerevisiae, yeast (AID 1616); conditions: S. cerevisiae 75Q-TubH polyglutamine aggregation suppression; stronger effect = higher value
# [10] = selective SMN2 exon splicing luciferase activators – cell-based, SMN2/SMN1 luciferase reporters (AID 1598; call rule not given here); conditions: SMN2 vs SMN1 luciferase splicing reporter cells, at 10 µM; SMN1 luciferase ratio: measured here: SMN1 luciferase reporter average; SMN2 luciferase ratio: measured here: SMN2 luciferase reporter average, stronger effect = higher value; SMN2/SMN1 luciferase ratio: stronger effect = higher value
# [11] = rescue of PC12 cells from polyQ htt toxicity – LDH release (AID 1610); conditions: PC12 mutant huntingtin toxicity, final LDH at 4 uM, stronger effect = lower value
# [12] = P. berghei load reduction in hepatocytes – cell-based, HepG2, luciferase luminescence, HepG2 viability, primary screen (AID 624349; in the data active means parasite load remaining mostly below about 12%, no sharp cut-off; inactive means mostly above about 10%;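 further: 100% = mean of DMSO negative control wells on the same plate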); conditions: P. berghei liver stage in HepG2, luciferase luminescence, concentration not given here; parasite load remaining: stronger effect = lower value; viability: measured here: HepG2 viability without parasites
# [13] = blockers of MitoPT in mitochondria (AID 1580; call rule not given here); conditions: isolated mitochondria, permeability transition inhibition
smiles,measurement,setting,value
COc1cc(-c2cc(=O)c3c(O)c(OC)c(OC)c(OC)c3o2)cc(OC)c1OC,luciferase signal,[1],40 AU (inactive)
CO/N=C(/C(=O)N[C@@H]1C(=O)N2C(C(=O)OC(C)OC(C)=O)=C(COC(N)=O)CS[C@H]12)c1ccco1 (some centres not stated),luciferase signal,[1],120 AU (inactive)
CC(C)CC1NC(=O)CNC1=O (configuration not stated),inhibition,[2],8.98%
same,score,[3],1.33
same,rescue above control,[4],-6.28
same,cytochrome c release ratio,[5],1.01
same,inhibition of aggregation,[6],-30.2%
same,glutamate uptake change,[7],-1.97%
same,inclusion score,[8],2
same,aggregation suppression score,[9],0.832
CCCCC/C=C/CCC(=O)N[C@H]1[C@H](Oc2c3cc4cc2Oc2ccc(cc2Cl)[C@@H](O[C@@H]2O[C@H](CO)[C@@H](O)[C@H](O)[C@H]2NC(C)=O)[C@@H]2NC(=O)[C@H](NC(=O)[C@@H]4NC(=O)[C@H]4NC(=O)C(Cc5ccc(c(Cl)c5)O3)NC(=O)[C@@H](N)c3ccc(O)c(c3)Oc3cc(O)cc4c3)c3ccc(O)c(c3)-c3c(OC4O[C@H](CO)[C@@H](O)[C@H](O)[C@@H]4O)cc(O)cc3[C@@H](C(=O)O)NC2=O)O[C@H](CO)[C@@H](O)[C@@H]1O (some centres not stated),luciferase signal,[1],52 AU (inactive)
CC[C@@]1(O)C[C@H](OC2CC(N(C)C)C(OC3CC(O)C(OC4CCC(=O)C(C)O4)C(C)O3)C(C)O2)c2c(cc3c(c2O)C(=O)c2c(O)cccc2C3=O)[C@H]1C(=O)OC (some centres not stated),inhibition,[2],-23.8%
same,score,[3],0.51
same,SMN1 luciferase ratio,[10],1.26
same,SMN2/SMN1 luciferase ratio,[10],1.34 (active)
same,SMN2 luciferase ratio,[10],1.64
same,rescue above control,[4],0
same,cytochrome c release ratio,[5],4.02
same,inhibition of aggregation,[6],1.96%
same,normalised LDH release,[11],0.363
same,glutamate uptake change,[7],47.8%
same,aggregation suppression score,[9],0.557
O=C(O)C(O)C(O)(Cc1ccc(O)cc1)C(=O)O (configuration not stated),luciferase signal,[1],16 AU (inactive)
CCCCCCCCCCCCCCC(C(=O)O)C(O)(CC(=O)OC)C(=O)O (configuration not stated),luciferase signal,[1],64 AU (inactive)
CO/N=C(/C(=O)NC1C(=O)N2C(C(=O)O)=C(CSc3nc(=O)c(=O)[nH]n3C)CS[C@H]12)c1csc(N)n1 (some centres not stated),luciferase signal,[1],52 AU (inactive)
O=c1cc(-c2cccc(O)c2)oc2ccc(O)cc12,luciferase signal,[1],124 AU (inactive)
CC(NC(=O)C(NC(=O)OCc1ccccc1)C(C)C)C(=O)NC(CC(=O)O)C(=O)OC(F)F (configuration not stated),inhibition,[2],59.7%
same,score,[3],1.09
same,rescue above control,[4],-1.19
same,cytochrome c release ratio,[5],0.97
same,inhibition of aggregation,[6],0.68%
same,normalised LDH release,[11],0.83
same,glutamate uptake change,[7],2.37%
same,inclusion score,[8],2
same,aggregation suppression score,[9],1.2
CC(=O)N[C@@H](Cc1c[nH]c2ccccc12)C(N)=O,inhibition,[2],11.7%
same,score,[3],1.31
same,rescue above control,[4],23.8
same,cytochrome c release ratio,[5],0.46
same,inhibition of aggregation,[6],60.3%
same,glutamate uptake change,[7],-9.38%
same,aggregation suppression score,[9],1.53
same,parasite load remaining,[12],142% (inactive)
same,viability,[12],71.9%
same,luciferase signal,[1],80 AU (inactive)
CO/N=C(\C(=O)NC1C(=O)N2C(C(=O)O)=C(CSc3nc(=O)c(O)nn3C)CS[C@H]12)c1csc(N)n1 (some centres not stated),inhibition,[2],3.84%
same,score,[3],1.38
same,rescue above control,[4],-0.56
same,cytochrome c release ratio,[5],1.14
same,inhibition of aggregation,[6],62.1%
same,glutamate uptake change,[7],15.4%
same,inclusion score,[8],2
same,aggregation suppression score,[9],1.05
Nc1ncnc2c1ncn2[C@H]1C[C@H](O)[C@@H](CO)O1,luciferase signal,[1],136 AU (inactive)
CC[C@@H](C(=O)C(C)[C@@H](O)[C@H](C)CCc1ccc(C)c(O)c1C(=O)O)C1OC(CC)(C2CC[C@](O)(CC)[C@H](C)O2)C[C@@H]1C (some centres not stated),EC50,[13],100 nM (active)
same,inhibition,[2],75.5%
same,score,[3],1
same,rescue above control,[4],0
same,cytochrome c release ratio,[5],1
same,inhibition of aggregation,[6],74%
same,glutamate uptake change,[7],-67.2%
same,aggregation suppression score,[9],0.948
same,parasite load remaining,[12],-0.43% (inactive)
same,viability,[12],84.4%
C[C@H](CCC(=O)O)[C@H]1CC[C@H]2[C@@H]3CC[C@@H]4CCCC[C@]4(C)[C@H]3CC[C@]12C,luciferase signal,[1],36 AU (inactive)
O=c1c(O)c(-c2ccccc2)oc2cccc(O)c12,luciferase signal,[1],60 AU (inactive)
CC(=O)Oc1cc(C)c2c(c1C=O)Oc1c(c(C)c(OC(C)=O)c3c1C(OC(C)=O)OC3=O)OC2=O (configuration not stated),luciferase signal,[1],172 AU (inactive)
CC1(C)CC2C1CC[C@]1(C)CCC3C(C(=O)O)CC(=O)O[C@@]32C1 (some centres not stated),luciferase signal,[1],56 AU (inactive)
COc1ccc2c(c1OC)C(=O)O[C@H]2[C@@H]1c2ccccc2CCN1C,inhibition,[2],69.2%
same,score,[3],1.08
same,rescue above control,[4],-8.02
same,cytochrome c release ratio,[5],0.71
same,inhibition of aggregation,[6],72.2%
same,glutamate uptake change,[7],-0.43%
same,inclusion score,[8],2
same,aggregation suppression score,[9],19
CC(=O)C1CCC2C3CC=C4CC(OS(=O)(=O)O)CC[C@]4(C)C3CC[C@]12C (some centres not stated),inhibition,[2],-1.98%
same,score,[3],0.85
same,rescue above control,[4],6.71
same,cytochrome c release ratio,[5],1.34
same,inhibition of aggregation,[6],37.2%
same,glutamate uptake change,[7],48.1%
same,inclusion score,[8],2
same,aggregation suppression score,[9],0.286
CC1(C)CC[C@]2(C(=O)O)CC[C@]3(C)C(=CC[C@@H]4[C@@]5(C)CC[C@H](O)C(C)(C)[C@@H]5[C@H](O)C[C@]43C)[C@@H]2C1,luciferase signal,[1],84 AU (inactive)
O=C(O)/C=C/c1ccccc1,luciferase signal,[1],52 AU (inactive)
NC(=O)CCCCC(S)CCS (configuration not stated),luciferase signal,[1],32 AU (inactive)
C[C@@H]1CC[C@@]2(OC1)O[C@H]1C[C@H]3[C@@H]4CC[C@@H]5C[C@@H](O)CC[C@]5(C)[C@H]4CC[C@]3(C)[C@H]1[C@@H]2C,luciferase signal,[1],20 AU (inactive)
O[C@H]1[C@H](O)[C@@H](O)C2OC[C@H]1O2,luciferase signal,[1],60 AU (inactive)
COC(=O)/C=C/C(C)=C\C=C\C(C)=C\C=C\C=C(C)\C=C\C=C(C)\C=C\C(=O)O,luciferase signal,[1],64 AU (inactive)
CCCCC(=O)OC1(C(=O)CO)C(C)CC2C3CCC4=CC(=O)C=CC4(C)[C@@]3(F)[C@@H](O)CC21C (some centres not stated),inhibition,[2],9.05%
same,score,[3],-0.8
same,rescue above control,[4],-0.98
same,cytochrome c release ratio,[5],1.65
same,inhibition of aggregation,[6],82%
same,normalised LDH release,[11],0.899
same,glutamate uptake change,[7],9.55%
same,aggregation suppression score,[9],1.32
CC(Oc1ccccc1)C(=O)NC1C(=O)N2C(C(=O)O)C(C)(C)S[C@H]12 (some centres not stated),inhibition,[2],11.5%
same,score,[3],1.28
same,rescue above control,[4],-11.5
same,cytochrome c release ratio,[5],0.66
same,inhibition of aggregation,[6],83.6%
same,glutamate uptake change,[7],4.57%
same,inclusion score,[8],2
same,aggregation suppression score,[9],1.04
CC12CCC(CC1=O)C2(C)C (configuration not stated),inhibition,[2],15.1%
same,score,[3],1.08
same,rescue above control,[4],1.05
same,cytochrome c release ratio,[5],1.24
same,inhibition of aggregation,[6],43.2%
same,glutamate uptake change,[7],5.12%
same,inclusion score,[8],2
same,aggregation suppression score,[9],1.49
CC1CC2C3CCC4=CC(=O)C=CC4(C)[C@@]3(F)C(O)CC2(C)[C@@]1(O)C(=O)CO (some centres not stated),inhibition,[2],7.1%
same,score,[3],1.26
same,rescue above control,[4],8.02
same,cytochrome c release ratio,[5],1.12
same,inhibition of aggregation,[6],59.3%
same,glutamate uptake change,[7],-14.9%
same,inclusion score,[8],2
same,aggregation suppression score,[9],1.3
